# Hits are enriched below; roughly 19% of the tested compounds scored in any of these assays.
# SW480 rereplic – inducers of DNA re-replication in SW480 colon cancer cells. AID 624297. Potency, µM (titrated, usually from 46.1 µM), inactives show at the highest dose re-replication activation, most hits filed as activators. hit rate 1.8% among 340,000. SW480 DNA re-replication, Hoechst DNA content imaging, 48 h; note: potency is the fitted concentration of half-maximal effect; % of control where 0% means no effect; nearly all actives have a fitted effect of over 55% in size
#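 Cells (250 per well) received 23 nL compound or DMSO by pin tool and were kept 48 hr at 37 C, 5% CO2. Nuclei were then stained with Hoechst for 40 min and scanned for DNA content.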
# BCR signal inh – blocks chronic active B-cell receptor signaling; AID 493014; Potency, µM (titrated, usually from 46.1 µM), without a hit: at the top dose activity change, negative = inhibition, actives largely listed as inhibitors; hit rate 0.05% among 340,000; ABC-DLBCL IkBa-CBG/CBR reporter, luminescence ratio, 4 h; active = well fitted inhibition curve with a large enough effect in the signal ratio, with a control signal flat, not every such curve was filed as active; inconclusive = small, poorly fitted or top-dose-only effect, or effect the other way, or a change in a side signal; the % refers to the signal ratio;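 note: potency is the fitted concentration of half-maximal effect; plate controls were basal doxycycline-induced cells for no effect and cells given 10 µM MG132 for full effect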
#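 Cell line TMD8 (human ABC DLBCL), stably expressing tet-inducible CBG68-IkBa fusion and CBR; IMDM/0.5% FBS; cpd up to 46 uM; dox induction, 4 h, 37C/5% CO2; dual luminescence; green/red ratio; MG132 control.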
# TDP1 cell CPT – growth inhibition of DT40 Tdp1-/-;hTDP1 cells with camptothecin (screen for TDP1 inhibitors); chicken DT40 Tdp1-/-;hTDP1 cells + 20 nM CPT, ATP luminescence, 48 h; Potency, µM (titrated, usually from 46.2 µM), for inactives: top-dose activity change, negative = growth inhibition, hits mostly inhibitors; hit rate 12% among 420,000; note: potency is the fitted concentration of half-maximal effect; % is set by controls: 0 for no effect and ±100 for the full control effect; nearly all actives have a fitted effect of over 55% in size
#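 Chicken DT40 Tdp1-/- cells complemented with human TDP1, 400 cells/well, exposed to compounds plus 20 nM camptothecin for at least 48 h at 37 C; viability read as ATP content by CellTiter-Glo luminescence.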
# MCF10A rereplic – induces DNA re-replication in MCF 10a normal breast cells; Potency, µM (series often up to 46.1 µM), inactives show at the top dose activity, positive = re-replication, actives largely listed as activators; MCF 10A DNA re-replication, Hoechst nuclear intensity, 48 h; hit rate 2.9% among 350,000; AID 624296; note: potency is the fitted concentration of half-maximal effect; % of control where 0% means no effect; nearly all actives have a fitted effect of over 50% in size
# IL1B secr inh – inflammasome signaling inhibition, IL-1 beta readout; activity change, % at 57.5 µM; hit rate 4.7% among 360,000; THP-1 LPS/ATP IL-1B secretion, AlphaLISA, 16 h; hits give low values; AID 743279; in the data active = activity change below about -50%; inconclusive = mostly about -30% to -49%; note: % is set by controls: 0 for no effect and ±100 for the full control effect
#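 Secreted IL-1B measured by AlphaLISA bead assay after 16 h compound exposure of THP-1 cells; compounds (final up to 57.5 uM) added 1 h before LPS (250 ng/mL) and ATP (1.25 mM) stimulation; lower signal means less secretion.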
# TDP1 cell noCPT – qHTS for Inhibitors of human tyrosyl-DNA phosphodiesterase 1 (TDP1): qHTS in cells in absence of CPT | hit rate 15% among 420,000 | DT40 Tdp1-/- hTDP1 cells, no CPT, ATP luminescence, 48 h | AID 686978, 2013 | Potency, µM (top dose mostly 46.2 µM), for inactives: at the highest dose activity change, negative = growth inhibition, actives largely listed as inhibitors; note: potency is the fitted concentration of half-maximal effect; % is set by controls: 0 for no effect and ±100 for the full control effect; nearly all actives have a fitted effect of over 55% in size
#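 No-CPT arm: Tdp1-/-;hTDP1 DT40 cells (400/well) plus compounds, incubated ≥48 hr at 37 °C. Readout CellTiter-Glo luminescence.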
# The depositor's hits bear a star; ? = inconclusive; . = no result given; ! = not active in a repeat; [ ] = another dose, or the depositor's remark. Unless noted, calls come from the whole dose curve; as a rule, active = well fitted curve in the direction sought with a large enough effect; inconclusive = small, poorly fitted or top-dose-only effect, or another doubt; inactive = no such curve, though single readings can be large; an effect the other way counts as inactive or inconclusive.
SMILES,SW480 rereplic,BCR signal inh,TDP1 cell CPT,MCF10A rereplic,IL1B secr inh,TDP1 cell noCPT
Cc1ccc(NC(=O)Nc2ccccc2OCc2cc(=O)n3ccccc3n2)c(Cl)c1,.,.,-7.7%,.,.,-20.3%
COc1ccccc1CNC(=O)C1(C)CCN1Cc1ccc2ccccc2c1 (configuration not stated),.,.,-94.5%,.,-10.4,-97.6%
Cc1ccn(CC(=O)N2CCCC(N3CCN(c4cccc(C(F)(F)F)c4)CC3)C2)n1 (configuration not stated),.,.,?,.,-1.7,?
COc1cccc(C=C2SC(=S)NC2=O)c1,1.2%,.,?,16.4µM*,-7.3,-17.6%
CC(C)(C)c1cccc(P(=O)(c2ccccc2)c2ccccc2)c1O,?,?,2.5%,?,-71.0*,-9.1%
Cc1cc(CN(C)Cc2ccc(OCC(O)CN(C)Cc3ccccc3)cc2)on1 (configuration not stated),-3.9%,8.7%,-22.4%,-0.7%,24.7,?
O=C(Nc1ccc(F)c(Cl)c1)c1cccnc1,8.3%,-7.8%,?,2.9%,-15.9,?
Cc1nn(-c2ccccc2)c2sc(C(=O)NNC(=O)COc3ccccc3)cc12,-1.2%,9.8%,-16.6%,-0.3%,5.8,-13.5%
O=C(CN1CCN(c2ccccc2O)CC1)Nc1cc([N+](=O)[O-])ccc1Cl,1.2%,-3.6%,?,0.7%,26.9,?
O=C(CCc1nc2ccccc2[nH]1)N1CCN(C(=O)c2ccco2)CC1,-1.1%,1.8%,-13.6%,-0.5%,6.9,0.4%
Cc1ccc(C)c(N2CCN(c3cc(C)nc4c(-c5ccc(Cl)cc5)c(C)nn34)CC2)c1,.,.,9.6%,.,.,-7.9%
O=C(Nc1ccc(N2CCCC2)cc1)C(Cl)c1ccccc1 (configuration not stated),?,-0.4%,8.2µM*,?,23.3,13µM*
Cc1oc(-c2ccccc2Cl)nc1CSc1nc2c(c(=O)[nH]1)CCCC2,6.0%,-4.3%,13µM*,-1.4%,-7.5,18.4µM*
Cc1ccc(Cn2c(=O)n(Cc3ccccc3)c(=O)c3c(C)c(C)sc32)cc1,.,.,9.0%,.,.,1.0%
CCCNc1ccc(C(=O)OCC)cc1[N+](=O)[O-],0.0%,?,-9.5%,4.3%,5.1,-22.9%
O=C1CNc2cc(Cl)ccc2N1,.,.,?,.,13.1,?
CN1CCN(C(c2cccnc2)c2ccc3cccnc3c2O)CC1 (configuration not stated),0.8%,4.4%,?,7.6%,0.0,16.4µM*
CC(=O)Nc1ccc(NC(=O)C(C)OC(=O)C2(c3ccccc3F)CCCC2)cc1 (configuration not stated),-19.5%,8.1%,?,6.3%,60.6,?
COCC(=O)N1CCC2(CCCN(C(c3ccccc3)c3ccccc3)C2)CC1,.,.,8.1%,.,.,?
CCOC(=O)c1c(S(=O)(=O)NCC(=O)Nc2ccc(C)c(N(C)C)c2)c(C)n(C)c1C,.,-5.7%,6.3%,.,.,-9.7%
CN(C)S(=O)(=O)c1cccc(NC(=S)N2CCc3ccccc32)c1,10.4%,?,?,?,31.2,?
COc1cccc(CN(C)Cc2cc(=O)oc3cc(O)c(Cl)cc23)c1,?,5.3%,0.0%,20.6µM*,67.8,?
O=C(COc1ccc(CNC[C@H]2O[C@@H](n3ccc(=O)[nH]c3=O)[C@H](O)[C@@H]2O)cc1)Nc1ccccn1,.,.,0.2%,.,4.2,8.8%
Cc1nc2ncnn2c(N2CCCC(C(=O)Nc3ccc4c(c3)CCC4)C2)c1C (configuration not stated),-6.4%,-10.2%,20.6µM*,4.4%,-4.9,23.1µM*
Cc1ccc(C(=O)CSc2nc3cc(S(=O)(=O)N4CCOCC4)ccc3o2)cc1,-3.3%,3.1%,18.4µM*,6.1%,-10.4,?
SMILES,SW480 rereplic,BCR signal inh,TDP1 cell CPT,MCF10A rereplic,IL1B secr inh,TDP1 cell noCPT
CC(C)c1ccc(NC(=O)c2cccn2-c2nnc(N3CCCCC3)s2)cc1,.,.,18.4µM*,.,.,?
CCOC(=O)C1NN=C(C(=O)c2ccc(C)cc2)C1c1ccc(C)cc1 (configuration not stated),-4.2%,1.3%,18.4µM*,13.1%,?,20.6µM*
COc1ccc(CNC(=O)CN2N=C(c3ccc(Cl)cc3)CCC2=O)cc1,.,?,?,.,.,-35.4%
CCOc1cc(Br)c(C2C(C(=O)OC)=C(C)NC3=C2C(=O)c2ccccc23)cc1OCC (configuration not stated),.,.,4.61µM*,.,.,23.1µM*
CC(=O)c1c(C)[nH]c(C(=O)OCC(=O)c2ccc(C)s2)c1C,?,-5.5%,23.1µM*,11.2%,-8.3,18.4µM*
c1cncc(-c2cncnc2NC2CCNCC2)c1,.,.,16.4µM*,.,.,-12.4%
CCCCCCCCOC(=O)/C=C/c1c(C)[nH]c(=O)[nH]c1=O,-4.1%,0.0%,?,17.4%,6.4,7.31µM*
CNC(=S)N/N=C1\C(=O)c2cccc3cccc1c23,?,?,29.1µM*,10µM*,-97.8*,16.4µM*
S=C(NCC1CCCO1)N1CCc2ccccc2C1 (configuration not stated),-3.3%,4.7%,-14.4%,13.1%,49.5,3.2%
COc1nc(OC)nc(N2CCCCCC2)n1,-1.7%,?,?,20.6µM*,25.7,-15.5%
COc1ccc(CNC(=O)c2cccc(-n3cnc4cccnc43)c2C)cc1,.,.,-29.4%,.,.,-16.2%
Cc1cc(C)c(NC(=O)C2CC(=O)N(C3CCCC3)C2)c(C)c1 (configuration not stated),-9.9%,-2.2%,-13.0%,-2.1%,3.8,11.3%
Fc1ccc(-c2nc3ccc(Cl)cn3c2Cc2cccc(F)c2)cc1,.,.,?,.,-25.9,23.1µM*
Cc1nc(N2CCC(C)CC2)c2oc3ccccc3c2n1,-14.2%[9.22 µM],7.2%,?,?,-15.3,?
O=C1CCCN2N=C(SCC(=O)Nc3ccc([N+](=O)[O-])cc3)SC2=N1,2.91µM*,-0.1%,-27.6%,5.17µM*,0.2,-25.4%
O=S(=O)(c1ccc(Cl)c(NC(=S)Nc2ccccc2N2CCOCC2)c1)N1CCOCC1,0.3%,-2.0%,-2.8%,-0.9%,-15.0,-25.0%
CCC1(CC)CNC(=O)NC1,6.4%,.,19.3%,-27.4%,16.7,-3.2%

# Assay outcomes: PubChem BioAssay, National Center for Advancing Translational Sciences (NCATS)
